The source of these data is PubChem BioAssay (NCATS).

The nature of test [1]: qHTS profiling of the MIPE4 collection as inhibitors of Plasmodium falciparum (3D7) proliferation (AID 743344; call rule not given here;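 note: scaled between DMSO vehicle wells and 0.29 µM artemisinin as full inhibition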). Particulars: P. falciparum 3D7 in erythrocytes, SYBR Green DNA fluorescence, 72 h; at 28.5 µM unless noted. A digest of the protocol:
(§1)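 Erythrocytes infected with P. falciparum (0.3% parasitemia, 2.5% hematocrit) incubated with compounds 72 h at 37 C, 5% CO2. Lysis with saponin/Triton buffer containing SYBR Green I, overnight at room temperature in the dark; DNA fluorescence (485/535 nm) normalised to 0.29 uM artemisinin and DMSO.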
A general note: qHTS replaces the single test concentration by a dilution series.

The nature of test [2]: qHTS profiling of the MIPE4 collection as inhibitors of Plasmodium falciparum (DD2) proliferation (AID 743345; call rule not given here). The following applies: P. falciparum Dd2 in erythrocytes, SYBR Green DNA, 72 h; at 28.5 µM unless noted. Put shortly:
as §1

Test [3] is described as follows: qHTS profiling of the MIPE4 collection as inhibitors of Plasmodium falciparum (DD2) proliferation (Rep 2) (AID 743346; call rule not given here). The following applies: P. falciparum Dd2 in erythrocytes, SYBR Green DNA, 72 h; at 28.5 µM unless noted. Put shortly:
as §1

Test [4] can be described thus: qHTS profiling of the MIPE4 collection as inhibitors of Plasmodium falciparum (HB3) proliferation (AID 743347; call rule not given here;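 note: plate controls were DMSO vehicle wells for no effect and artemisinin wells for full effect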). Particulars: P. falciparum HB3 in erythrocytes, SYBR Green DNA, 72 h; at 28.5 µM unless noted. Put shortly: as §1
Test [5] can be described thus: High-throughput drug toxicity screening in the BPDCN cell line Gen2.2 (AID 1224824; call rule not given here). Particulars: Gen2.2 BPDCN cells; at 45.8 µM (top of the series) unless noted. Put shortly: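 Seed 500 exponentially growing Gen2.2 cells/well; add compounds by pin tool; incubate 48 h, 37 °C, 5% CO2; add CellTiter-Glo, 15 min RT; read luminescence. % activity vs DMSO (100%) and bortezomib (0%).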

The nature of test [6]: High-throughput drug toxicity screening in the BPDCN cell line Cal-1 (AID 1224825; call rule not given here). Particulars: Cal-1 BPDCN cell viability, qHTS; at 45.8 µM (top of the series) unless noted. Put shortly: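 500 Cal-1 cells/well, RPMI + glutamine + 10% FBS (phenol red-free); cpd added by pin tool; 48 h, 37C, 5% CO2; CTG 15 min RT, lumi read. Normalised: DMSO 100%, bortezomib 9.2 uM 0%.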
A short description of test [7]: qHTS assay for measurement of the activity of small molecule inhibitors on Zika virus induced Caspase-3 activity in human iPSC derived neural progenitor cells (hNPCs) (AID 1224857). Note: nearly all actives have a fitted effect of over 65% in size. Note: potency is the fitted concentration of half-maximal effect. A digest of the protocol: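 hNPCs seeded 350 cells/well, cultured 16–20 h; compounds added 1 h before ZIKV (2 FFU/cell), 37 C 6 h. Caspase-Glo 3/7 luminescence after 30 min RT; % inhibition from induction scaled to uninfected (0%) and infected (100%) wells.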

Test [8] is described as follows: qHTS assay for measurement of the activity of small molecule inhibitors on Zika virus induced Caspase-3 activity in human astrocytoma cells (AID 1224859). Note: potency is the fitted concentration of half-maximal effect. Put shortly:
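Luminescence read-out (Caspase-Glo 3/7, 30 min RT) of caspase activity in SNB-19 cells infected 6 h with ZIKV, 2 FFU/cell, after 1 h compound pretreatment; % inhibition from induction normalised to uninfected (0%) and infected (100%) wells.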

A short description of test [9]: qHTS Screen of the MIPE 4.0 Collection Against Ewings Sarcoma (RDES) (AID 1259252). Note: nearly all actives have a fitted effect of over 35% in size. Note: potency is the fitted concentration of half-maximal effect. A digest of the protocol:
(§2)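 After a 4 h attachment period in RPMI/5% FBS, cells were pin-dosed with test compounds; DMSO served as negative and 9.2 uM bortezomib (final) as positive control. Luminescent CellTiter-Glo signal at 48 h defined viability.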

The nature of test [10]: qHTS Screen of the MIPE 4.0 Collection Against Ewings Sarcoma (TC71) (AID 1259253). Note: nearly all actives have a fitted effect of over 40% in size. Note: potency is the fitted concentration of half-maximal effect. A digest of the protocol:
as §2

Test [11] is described as follows: qHTS Screen of the MIPE 4.0 Collection Against Ewings Sarcoma (EW8) (AID 1259255).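 For viability: 100% = DMSO-treated cells and 0% = medium-only wells without cells.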 Note: nearly all actives have a fitted effect of over 35% in size. Note: potency is the fitted concentration of half-maximal effect. A digest of the protocol:
as §2

Test [12] in a line: qHTS Screen of the MIPE 4.0 Collection Against Ewings Sarcoma (TC32) (AID 1259256). Note: potency is the fitted concentration of half-maximal effect; nearly all actives have a fitted effect of over 45% in size. A digest of the protocol: as §2
A short description of test [13]: qHTS profiling for inhibitors of Plasmodium falciparum (HB3) proliferation (AID 743324).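 Note: 100% = DMSO vehicle wells and 0% = artemisinin-treated control wells.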 Particulars: Plasmodium falciparum HB3 blood-stage proliferation; at 28.7 µM (top of the series) unless noted. A digest of the protocol:
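P. falciparum HB3 grown in erythrocytes (0.3% parasitemia, 2.5% hematocrit final) with compound for 72 h at 37 C, 5% CO2. Parasite DNA detected by SYBR Green after saponin/triton lysis overnight; normalized to 0.29 uM artemisinin and DMSO.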

The nature of test [14]: Identifying Small Molecule Inhibitors of Pancreatic Cancer Stem Cells (A2780, Spheroid) (AID 1259357).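 Note: potency is the fitted concentration of half-maximal effect; compound exposure lasted 48 h before the ATP luminescence read.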 The following applies: Potency: A2780 spheroid viability. Put shortly: (§3)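 Cytotoxicity read by CellTiter-Glo luminescence after 48 h compound exposure at 37C; percent activity scaled between DMSO-treated cells and cell-free wells. Spheroid formats used cells pre-formed 14 days in stem cell media on hydrogel.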

The nature of test [15]: Identifying Small Molecule Inhibitors of Pancreatic Cancer Stem Cells (Panc1, Spheroid) (AID 1259359).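 Note: potency is the fitted concentration of half-maximal effect; compound exposure lasted 48 h before reading.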 A digest of the protocol: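 Monolayer and spheroid cultures are compared. Spheroids form over 14 days in stem cell medium on hydrogel-coated low-attachment plates, then are exposed to compound for 48 h before CellTiter-Glo luminescence.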
A short description of test [16]: Identifying Small Molecule Inhibitors of Pancreatic Cancer Stem Cells (SN12C, Spheroid) (AID 1259360). Note: potency is the fitted concentration of half-maximal effect. The following applies: Potency: SN12C spheroid viability. Put shortly:
as §3

Test [17] in a line: Identifying Small Molecule Inhibitors of Pancreatic Cancer Stem Cells (A278, Adherent) (AID 1259361). Note: nearly all actives have a fitted effect of over 35% in size. Put shortly:
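Adherent (2D) versus sphere (3D) formats; spheres generated 14 d in SCM beforehand. Compound transferred by pin tool after 4 h, 48 h incubation, CellTiter-Glo endpoint.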

The nature of test [18]: Identifying Small Molecule Inhibitors of Pancreatic Cancer Stem Cells (Panc1, Adherent) (AID 1259362). Note: potency is the fitted concentration of half-maximal effect. Particulars: Potency: viability. A digest of the protocol: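 Spheroids grown 14 days in stem cell media on hydrogel-coated nonadherent plates; 2D lines seeded directly. Compounds added after 4 h attachment, 48 h at 37C, 5% CO2; CellTiter-Glo luminescence normalized to DMSO (no inhibition) and no-cell wells (full inhibition).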

Inconclusive results are not listed. The source made the active and inactive calls. Unless noted, calls come from the whole dose curve; as a rule, active = well fitted curve in the direction sought with a large enough effect; inconclusive = small, poorly fitted or top-dose-only effect, or another doubt; inactive = no such curve, though single readings can be large; an effect the other way counts as inactive or inconclusive.

For the molecule `Oc1cc(O)cc(C=Cc2ccc(O)c(O)c2)c1`, the parasite growth, % of DMSO control in test [1] was 39.8%. The molecule also showed a parasite growth remaining, % of DMSO control (lower = more inhibition) in test [2] of 76.7%. Moreover, in [3], the parasite growth, % of control (lower = inhibition) was 32.1%. The molecule further returned a growth, % of control in test [4] of 50.9%. Besides, the cell viability, % of control (lower = more cytotoxic) in test [5] stood at 3.35%. In test [6], the viability (% of control) was 3.72%. In addition, the Potency in test [7] was 23.5 µM (active); in [8] it was 4.18 µM (active); in test [9], 20.9 µM (active); in test [10], 18.7 µM (active); in test [11], 18.7 µM (active).
For `C#CCN(C)CC1=Cc2ccccc2Oc2ccccc21`, the parasite growth, % of DMSO control in test [1] amounted to 51.9%. Also, the parasite growth remaining, % of DMSO control (lower = more inhibition) in test [2] was determined as 76.6%. In test [3], the parasite growth, % of control (lower = inhibition) stood at 63.1%. In test [4], this molecule returned a growth, % of control of 25.1%. Also, the cell viability, % of control (lower = more cytotoxic) in test [5] came to 124%. For the same molecule, the viability (% of control) in test [6] was determined as 98%. Moreover, the Potency entry in test [7], in test [8], in test [9], in test [10] and in [11] was “inactive” in each case.
The molecule `O=c1[nH]c(=O)n([C@H]2C[C@@H](O)[C@@H](CO)O2)cc1C(F)(F)F` registered a parasite growth, % of DMSO control in [1] of 62.3%. Further, the parasite growth remaining, % of DMSO control (lower = more inhibition) in test [2] came out at 62%. The parasite growth, % of control (lower = inhibition) in test [3] came out at 91.9%. Further, the cell viability, % of control (lower = more cytotoxic) in test [5] stood at 118%. Further, the viability (% of control) in [6] turned out to be 13.9%. The Potency result in test [7] and in [8] was “inactive” in each case. Moreover, the Potency is 5.26 µM (active) in test [9], 1.87 µM (active) in [10], 3.32 µM (active) in test [11] and 1.32 µM (active) in [12].
`Cc1cc(NC(=O)Nc2ccc(N(C)C)cc2)c2cc(F)cc(F)c2n1` gave a parasite growth, % of DMSO control in test [1] of 9.65%. In [2], the parasite growth remaining, % of DMSO control (lower = more inhibition) came to 46%. Besides, the parasite growth, % of control (lower = inhibition) in [3] amounted to 10.9%. For the same molecule, the growth, % of control in test [4] amounted to 10.1%. In test [5], the cell viability, % of control (lower = more cytotoxic) was found to be 149%. Besides, in [6], the viability (% of control) turned out to be 112%. The Potency entry in [7], in [8], in test [9] and in [10] was “inactive” throughout. Moreover, the Potency in test [11] is 26.4 µM (active).
As for `CN(C)CCN(C)C(=O)c1ccc(NC(=O)Nc2ccc(-c3nc(N4CCOCC4)c4ccn(CC(F)(F)F)c4n3)cc2)cc1`, the remaining proliferation (% of control), lower = more inhibition in test [13] was -1%. This molecule also yielded a parasite growth, % of DMSO control in test [1] of 5.47%. The molecule further showed a parasite growth remaining, % of DMSO control (lower = more inhibition) in [2] of 8.31%. For the same molecule, in test [3], the parasite growth, % of control (lower = inhibition) was 20.5%. Also, the growth, % of control in test [4] was 5.21%. The cell viability, % of control (lower = more cytotoxic) in test [5] is 4.33%. The viability (% of control) in test [6] worked out at 3.29%. The Potency result in test [7] and in [8] was “inactive” in each case. Also, the Potency in test [9] was 0.0187 µM (active); in [10], 0.0743 µM (active); in [11], 0.0209 µM (active); in test [14], 0.418 µM (active); in test [15] it was 6.62 µM (active); in [16], 0.264 µM (active). Moreover, the Potency in test [18] is 14.8 µM (active). The IC50 (viability decrease) in test [17] is 0.0418 µM (active).
In test [1], `C=C1c2cccc(O)c2C(O)=C2C(=O)[C@@]3(O)C(O)=C(C(N)=O)C(=O)[C@@H](N(C)C)[C@@H]3[C@@H](O)[C@H]12` registered a parasite growth, % of DMSO control of 23.7%. The parasite growth remaining, % of DMSO control (lower = more inhibition) in test [2] amounted to 36.4%. The molecule also returned a parasite growth, % of control (lower = inhibition) in [3] of 24.1%. In [4], the growth, % of control came to 15.6%. Besides, the cell viability, % of control (lower = more cytotoxic) in [5] is 88.8%. Moreover, in test [6], the viability (% of control) came out at 94.6%. Moreover, the Potency result in [7] and in [8] was “inactive” in each case. Moreover, the figures for the Potency in test [9], in [10] and in test [11] were 20.9 µM (active), 20.9 µM (active) and 23.5 µM (active), respectively.
`CN[C@@H](C)[C@H]1[C@H](O)C[C@@]2(C)[C@@H]3CC[C@H]4C(C)(C)[C@@H](NC)CC[C@@]45C[C@@]35CC[C@]12C` displayed a parasite growth, % of DMSO control in test [1] of 16.9%. In test [2], this molecule yielded a parasite growth remaining, % of DMSO control (lower = more inhibition) of 50.3%. In addition, the parasite growth, % of control (lower = inhibition) in test [3] came out at 12.6%. Also, the growth, % of control in test [4] is 13.3%. In test [5], the cell viability, % of control (lower = more cytotoxic) was 71.1%. The viability (% of control) in test [6] stood at 89.5%. Moreover, the Potency result in [7], in test [8], in test [9], in [10] and in [11] was “inactive” in each case.
